This note sets out measurements from PubChem BioAssay (EPA / NIEHS).

Inconclusive results are not listed. Activity calls are given as the source filed them. How the source made its calls: active means hit-call score of the fitted dose curve at least 0.9, where 1 is the maximum; inconclusive means response in the unintended direction; inactive means score below 0.9.

The nature of test [1]: ATG_M_06_XSP2: Attagene TRANS-FACTORIAL Multi-Species (XSP2) HepG2 Assay for M06 Transcription Factor (Internal Marker) (AID 2283811).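 Further: hits are increases in signal above the DMSO baseline.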 The essentials: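 HepG2, multiplexed reporter transfection; 24 h dosing; AR stimulated with 3 nM 6-alpha-fluorotestosterone + 1.5 nM norgestrel; RNA → RT-PCR → 6-FAM primer extension → HpaI → CE. Positive direction vs DMSO.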
Test [2] relates to turtle Estrogen Receptor (ERa), gene 101933533. Nature of the test: ATG_trERa_XSP2: Attagene TRANS-FACTORIAL Multi-Species (XSP2) HepG2 Assay for turtle Estrogen Receptor (ERa) (AID 2283812).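 Further: human HepG2 liver cells transiently expressing turtle ERa-Gal4 chimeric receptor; actives raise reporter signal above DMSO so AC50 reflects agonist activity.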 The essentials:
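HepG2 cells transiently transfected with GAL4-UAS reporter units expressing turtle ERa-Gal4 chimera. Reporter mRNA measured after 24 h dosing by RT-PCR, fluorescent labelling and capillary electrophoresis; gain of signal fitted versus DMSO.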

Test [3] addresses chicken Estrogen Receptor (ERa), ESR1 (gene 396099) (UniProt P06212). Nature of the test: ATG_chERa_XSP2: Attagene TRANS-FACTORIAL Multi-Species (XSP2) HepG2 Assay for chicken Estrogen Receptor (ERa) (AID 2283817).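 Further: actives raise reporter signal above DMSO so AC50 reflects ER activation.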 An outline of the steps:
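Transient MRTU transfection of HepG2 → 24 h chemical dosing → TriZol RNA, oligo(dT) RT → PCR, 6-FAM primer extension, HpaI digest → CE quantitation of chicken ERa-Gal4-driven reporter mRNA. Positive direction vs DMSO.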

Test [4] relates to zebrafish Estrogen Receptor (ER2a), gene 317734. Nature of the test: ATG_zfER2a_XSP2: Attagene TRANS-FACTORIAL Multi-Species (XSP2) HepG2 Assay for zebrafish Estrogen Receptor (ER2a) (AID 2283818).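 Further: hits raise reporter mRNA so AC50 reflects activation of zebrafish ER2a.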 The essentials:
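HepG2 cells transiently transfected with GAL4-UAS reporter units and chimeric zebrafish ER2a-Gal4, exposed 24 h; medium contains 3 nM 6-alpha-fluorotestosterone and 1.5 nM norgestrel. Reporter mRNA quantified by RT-PCR, HpaI digestion, capillary electrophoresis; gain versus DMSO.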

Test [5] has as its system frog Estrogen Receptor (ER), gene 398734. Nature of the test: ATG_frER1_XSP2: Attagene TRANS-FACTORIAL Multi-Species (XSP2) HepG2 Assay for frog Estrogen Receptor (ER) (AID 2283821).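 Further: hits raise reporter mRNA above DMSO baseline so potency means agonist or activator.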 An outline of the steps: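 Steps: transfect HepG2 with multiple reporter transcription units; treat with chemical for 24 h; isolate RNA, reverse-transcribe, PCR-amplify, label with 6-FAM, digest with HpaI; resolve fragments by capillary electrophoresis. Signal is scored against DMSO.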

For test [6], the system named is zebrafish Estrogen Receptor (ER2b), gene 317733. Nature of the test: ATG_zfER2b_XSP2: Attagene TRANS-FACTORIAL Multi-Species (XSP2) HepG2 Assay for zebrafish Estrogen Receptor (ER2b) (AID 2283823).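 Further: fitted upward as reporter gain over DMSO so potency reflects activation.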 An outline of the steps:
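Transcriptional induction measured as reporter mRNA (RT-PCR, fluorescent capillary electrophoresis) in transiently transfected HepG2 cells after 24 h dosing; DMSO served as negative control and baseline.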

Test [7] can be described thus: ATG_M_32_XSP2: Attagene TRANS-FACTORIAL Multi-Species (XSP2) HepG2 Assay for M19 Transcription Factor (Internal Marker) (AID 2283826). An outline of the steps: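 An internal background marker among multiplexed transfected reporters in HepG2 liver cells was measured 24 h after dosing. Androgen receptor stimulation came from 3 nM 6-alpha-fluorotestosterone and 1.5 nM norgestrel.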

In test [8] the target is Estrogen receptor (Homo sapiens) (UniProt P03372). Nature of the test: ATG_hERa_XSP2: Attagene TRANS-FACTORIAL Multi-Species (XSP2) HepG2 Assay for human Estrogen Receptor (ERa) (AID 2283827). The essentials: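 HepG2 cells transiently transfected with multiplexed GAL4-UAS reporters driven by chimeric receptor-Gal4 proteins, dosed 24 h with 3 nM 6-alpha-fluorotestosterone and 1.5 nM norgestrel present. Reporter mRNA by RT-PCR and capillary electrophoresis; gain-of-signal fit versus DMSO.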

The subject of test [9] is frog Estrogen Receptor (ER2), gene 100174814. Nature of the test: ATG_frER2_XSP2: Attagene TRANS-FACTORIAL Multi-Species (XSP2) HepG2 Assay for frog Estrogen Receptor (ER2) (AID 2283828). An outline of the steps:
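Multiplexed transactivation in HepG2: frog estrogen receptor fused to Gal4 drives a UAS reporter. Signal is reporter mRNA after 24 h treatment.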

Test [10] addresses Peroxisome proliferator-activated receptor gamma (Homo sapiens) (UniProt P37231). Nature of the test: ATG_hPPARg_XSP2: Attagene TRANS-FACTORIAL Multi-Species (XSP2) HepG2 Assay for human Peroxisome Proliferator-activated Receptor gamma (PPARg) (AID 2283829).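 Further: actives raise reporter mRNA above DMSO so AC50 reflects PPARg activation.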 The essentials:
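Human HepG2 cells carried transiently transfected Gal4 reporter units and were treated with chemical for 24 h alongside androgen-receptor stimulants (3 nM 6-alpha-fluorotestosterone, 1.5 nM norgestrel). Reporter transcripts were detected by RT-PCR with capillary electrophoresis, analysed in the positive direction against DMSO.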

Test [11] has as its target mouse Peroxisome Proliferator-activated Receptor gamma (PPARg), Pparg (gene 19016) (UniProt P37238). Nature of the test: ATG_mPPARg_XSP2: Attagene TRANS-FACTORIAL Multi-Species (XSP2) HepG2 Assay for mouse Peroxisome Proliferator-activated Receptor gamma (PPARg) (AID 2283830).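 Further: hits are gains in reporter mRNA above DMSO so AC50 marks activation.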 An outline of the steps:
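HepG2 cells transiently transfected with GAL4-UAS reporter units for chimeric NR-Gal4 proteins including mouse PPARg, exposed 24 h; medium contained 3 nM 6-alpha-fluorotestosterone and 1.5 nM norgestrel. Reporter mRNA quantified by RT-PCR, HpaI digestion and capillary electrophoresis, vs DMSO.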

Test [12] concerns the target Nuclear receptor subfamily 1 group I member 2 (Mus musculus) (UniProt O54915). Nature of the test: ATG_mPXR_XSP2: Attagene TRANS-FACTORIAL Multi-Species (XSP1) HepG2 Assay for mouse Pregnane X Receptor (PXR) (AID 2283831). The essentials:
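Fluorescence signals from capillary electrophoresis of RT-PCR-amplified reporter mRNA give the readout, gain-of-signal versus DMSO. Transfected HepG2 cells, 24 h dosing, medium contained 3 nM 6-alpha-fluorotestosterone and 1.5 nM norgestrel.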

A short description of test [13]: ATG_XTT_Cytotoxicity_XSP1: Cytotoxicity Assessment in the Attagene TRANS-FACTORIAL Multi-Species (XSP1) HepG2 Assay (AID 2283810). An outline of the steps: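 XTT viability readout taken at 24 hours post-dosing in HepG2 liver cells co-treated with 3 nM 6-alpha-fluorotestosterone. Signal loss relative to DMSO controls reflects cytotoxicity.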
For test [14], the target named is GAL4 Transcription Factor (Internal Marker), GAL4 (gene 855828) (UniProt P04386). Nature of the test: ATG_GAL4_XSP2: Attagene TRANS-FACTORIAL Multi-Species (XSP2) HepG2 Assay for GAL4 Transcription Factor (Internal Marker) (AID 2283814).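 Further: GAL4 reporter mRNA background control in MRTU transfected cells not a receptor target.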 An outline of the steps:
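HepG2 cells transiently transfected with GAL4-UAS reporter units, stimulated with 3 nM 6-alpha-fluorotestosterone plus 1.5 nM norgestrel, dosed 24 h. Reporter mRNA by RT-PCR/capillary electrophoresis; gain-of-signal fit versus DMSO, background control.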

Test [15] has as its target zebrafish Estrogen Receptor (ER1), esr1 (gene 259252) (UniProt P57717). Nature of the test: ATG_zfER1_XSP2: Attagene TRANS-FACTORIAL Multi-Species (XSP2) HepG2 Assay for zebrafish Estrogen Receptor (ER1) (AID 2283816). An outline of the steps: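 HepG2 cells transiently transfected with a GAL4-UAS reporter and a chimeric zebrafish ER1-Gal4 construct, dosed 24 h. Reporter mRNA quantified by RT-PCR, labelling, HpaI digestion and capillary electrophoresis, relative to DMSO.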

Test [16] has as its system chicken Androgen Receptor (AR), gene 422165. Nature of the test: ATG_chAR_XSP2: Attagene TRANS-FACTORIAL Multi-Species (XSP2) HepG2 Assay for chicken Androgen Receptor (AR) (AID 2283819).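 Further: hits raise reporter mRNA above DMSO so potency is for activation.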 An outline of the steps:
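HepG2 cells transiently transfected with chicken AR–GAL4 chimeric reporter constructs, stimulated with 3 nM 6-alpha-fluorotestosterone plus 1.5 nM norgestrel, dosed 24 h. Reporter mRNA quantified by RT-PCR and capillary electrophoresis; gain of signal fitted versus DMSO.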

Test [17] is described as follows: ATG_M_19_XSP2: Attagene TRANS-FACTORIAL Multi-Species (XSP2) HepG2 Assay for M32 Transcription Factor (Internal Marker) (AID 2283822). An outline of the steps: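 Internal background marker in a multi-species nuclear receptor TRANS panel: transfected HepG2 cells exposed 24 h, with 3 nM 6-alpha-fluorotestosterone and 1.5 nM norgestrel present. Readout is RT-PCR of reporter transcripts resolved by capillary electrophoresis, gain-of-signal versus DMSO.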

Peroxisome proliferator-activated receptor gamma (Homo sapiens), sequence (P37231 whole entry, looked up, the tested form may be a part): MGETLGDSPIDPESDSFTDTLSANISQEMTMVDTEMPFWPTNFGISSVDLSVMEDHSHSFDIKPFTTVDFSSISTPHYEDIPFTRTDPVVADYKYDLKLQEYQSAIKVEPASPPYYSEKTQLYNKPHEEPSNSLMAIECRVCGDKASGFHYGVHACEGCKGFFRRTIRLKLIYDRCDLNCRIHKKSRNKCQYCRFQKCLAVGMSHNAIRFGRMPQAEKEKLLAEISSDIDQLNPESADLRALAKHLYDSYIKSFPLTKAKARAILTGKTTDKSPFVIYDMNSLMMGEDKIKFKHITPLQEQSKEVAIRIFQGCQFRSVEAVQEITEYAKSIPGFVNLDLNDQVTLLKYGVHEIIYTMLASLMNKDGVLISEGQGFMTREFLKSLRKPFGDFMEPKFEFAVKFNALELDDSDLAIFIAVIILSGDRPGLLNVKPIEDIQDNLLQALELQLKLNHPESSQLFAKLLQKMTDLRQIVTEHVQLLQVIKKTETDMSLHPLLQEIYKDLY
GAL4 Transcription Factor (Internal Marker), GAL4 (gene 855828), sequence (P04386 whole entry, looked up, the tested form may be a part): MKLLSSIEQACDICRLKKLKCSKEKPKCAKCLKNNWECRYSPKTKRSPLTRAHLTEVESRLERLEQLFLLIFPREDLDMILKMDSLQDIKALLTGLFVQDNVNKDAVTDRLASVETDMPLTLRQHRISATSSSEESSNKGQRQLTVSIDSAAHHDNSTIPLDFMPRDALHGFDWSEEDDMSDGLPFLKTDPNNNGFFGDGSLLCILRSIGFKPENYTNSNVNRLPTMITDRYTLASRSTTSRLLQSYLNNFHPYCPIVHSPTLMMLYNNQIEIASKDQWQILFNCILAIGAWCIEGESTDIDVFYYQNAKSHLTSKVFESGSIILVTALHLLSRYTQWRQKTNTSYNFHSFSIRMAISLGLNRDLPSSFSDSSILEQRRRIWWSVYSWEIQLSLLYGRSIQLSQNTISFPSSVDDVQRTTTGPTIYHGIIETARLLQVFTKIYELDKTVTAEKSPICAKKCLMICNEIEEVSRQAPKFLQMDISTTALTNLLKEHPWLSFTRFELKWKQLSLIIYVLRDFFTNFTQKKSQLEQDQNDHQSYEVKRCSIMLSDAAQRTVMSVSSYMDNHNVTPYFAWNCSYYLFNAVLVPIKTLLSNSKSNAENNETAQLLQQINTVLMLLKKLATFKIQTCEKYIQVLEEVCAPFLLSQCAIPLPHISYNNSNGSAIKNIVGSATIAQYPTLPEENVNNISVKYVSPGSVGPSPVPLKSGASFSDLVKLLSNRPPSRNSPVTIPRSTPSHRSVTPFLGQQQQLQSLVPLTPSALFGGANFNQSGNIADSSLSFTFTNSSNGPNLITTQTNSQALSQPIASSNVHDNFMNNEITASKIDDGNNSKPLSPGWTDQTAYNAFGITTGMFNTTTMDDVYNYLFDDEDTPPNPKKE
mouse Peroxisome Proliferator-activated Receptor gamma (PPARg), Pparg (gene 19016), sequence (P37238 whole entry, looked up, the tested form may be a part): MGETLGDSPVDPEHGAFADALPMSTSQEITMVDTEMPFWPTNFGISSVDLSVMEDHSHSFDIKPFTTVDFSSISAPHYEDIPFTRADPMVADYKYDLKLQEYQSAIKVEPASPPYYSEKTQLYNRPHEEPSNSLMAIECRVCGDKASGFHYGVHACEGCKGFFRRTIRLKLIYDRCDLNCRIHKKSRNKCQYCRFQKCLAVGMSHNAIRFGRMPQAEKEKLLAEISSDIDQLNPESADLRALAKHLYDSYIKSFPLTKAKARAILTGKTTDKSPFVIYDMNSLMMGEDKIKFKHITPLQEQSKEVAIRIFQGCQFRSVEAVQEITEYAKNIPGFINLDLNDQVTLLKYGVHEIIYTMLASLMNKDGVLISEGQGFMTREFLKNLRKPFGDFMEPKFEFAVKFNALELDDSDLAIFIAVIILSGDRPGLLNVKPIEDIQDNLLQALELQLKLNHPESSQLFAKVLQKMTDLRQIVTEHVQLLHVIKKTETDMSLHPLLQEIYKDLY
Nuclear receptor subfamily 1 group I member 2 (Mus musculus), sequence (O54915 whole entry, looked up): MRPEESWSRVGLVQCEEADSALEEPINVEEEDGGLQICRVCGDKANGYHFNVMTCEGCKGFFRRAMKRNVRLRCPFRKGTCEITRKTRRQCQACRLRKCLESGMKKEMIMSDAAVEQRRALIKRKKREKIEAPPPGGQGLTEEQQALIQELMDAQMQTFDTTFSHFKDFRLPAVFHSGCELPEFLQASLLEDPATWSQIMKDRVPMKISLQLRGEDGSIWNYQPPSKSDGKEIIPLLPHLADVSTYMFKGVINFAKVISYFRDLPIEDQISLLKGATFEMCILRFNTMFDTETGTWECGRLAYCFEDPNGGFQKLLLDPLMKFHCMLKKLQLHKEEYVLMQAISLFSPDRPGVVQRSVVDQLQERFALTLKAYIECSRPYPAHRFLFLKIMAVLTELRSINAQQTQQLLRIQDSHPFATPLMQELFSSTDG
chicken Estrogen Receptor (ERa), ESR1 (gene 396099), sequence (P06212 whole entry, looked up, the tested form may be a part): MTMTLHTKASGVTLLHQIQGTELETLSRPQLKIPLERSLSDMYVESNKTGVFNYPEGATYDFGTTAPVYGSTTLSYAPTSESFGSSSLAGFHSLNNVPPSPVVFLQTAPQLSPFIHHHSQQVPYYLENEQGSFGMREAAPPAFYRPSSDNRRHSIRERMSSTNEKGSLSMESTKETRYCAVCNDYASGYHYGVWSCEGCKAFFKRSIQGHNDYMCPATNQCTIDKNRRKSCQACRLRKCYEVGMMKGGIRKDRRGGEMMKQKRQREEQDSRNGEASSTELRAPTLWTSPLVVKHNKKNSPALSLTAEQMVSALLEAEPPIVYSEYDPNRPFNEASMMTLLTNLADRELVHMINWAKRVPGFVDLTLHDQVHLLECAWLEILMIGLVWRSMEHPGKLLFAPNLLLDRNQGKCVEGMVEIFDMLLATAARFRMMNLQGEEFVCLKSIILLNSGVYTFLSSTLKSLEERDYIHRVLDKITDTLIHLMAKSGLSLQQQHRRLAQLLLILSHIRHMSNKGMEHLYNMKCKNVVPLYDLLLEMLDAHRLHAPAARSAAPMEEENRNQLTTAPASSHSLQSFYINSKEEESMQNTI
Estrogen receptor (Homo sapiens), sequence (P03372 whole entry, looked up, the tested form may be a part): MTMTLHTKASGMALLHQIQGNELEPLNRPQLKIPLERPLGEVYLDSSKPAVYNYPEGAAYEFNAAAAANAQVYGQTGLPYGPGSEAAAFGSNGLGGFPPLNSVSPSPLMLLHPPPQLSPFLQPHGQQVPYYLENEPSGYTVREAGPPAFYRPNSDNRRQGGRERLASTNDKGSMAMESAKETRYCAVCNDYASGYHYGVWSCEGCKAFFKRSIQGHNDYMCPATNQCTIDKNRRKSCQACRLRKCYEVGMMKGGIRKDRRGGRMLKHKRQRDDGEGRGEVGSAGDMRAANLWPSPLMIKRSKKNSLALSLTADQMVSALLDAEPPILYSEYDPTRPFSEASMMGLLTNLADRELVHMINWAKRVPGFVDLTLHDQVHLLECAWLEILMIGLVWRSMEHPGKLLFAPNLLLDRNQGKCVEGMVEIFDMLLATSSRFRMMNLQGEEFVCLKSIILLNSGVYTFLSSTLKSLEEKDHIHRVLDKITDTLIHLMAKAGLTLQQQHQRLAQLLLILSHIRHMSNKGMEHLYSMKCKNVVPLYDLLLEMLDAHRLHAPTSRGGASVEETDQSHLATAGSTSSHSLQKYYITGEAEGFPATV
zebrafish Estrogen Receptor (ER1), esr1 (gene 259252), sequence (P57717 whole entry, looked up, the tested form may be a part): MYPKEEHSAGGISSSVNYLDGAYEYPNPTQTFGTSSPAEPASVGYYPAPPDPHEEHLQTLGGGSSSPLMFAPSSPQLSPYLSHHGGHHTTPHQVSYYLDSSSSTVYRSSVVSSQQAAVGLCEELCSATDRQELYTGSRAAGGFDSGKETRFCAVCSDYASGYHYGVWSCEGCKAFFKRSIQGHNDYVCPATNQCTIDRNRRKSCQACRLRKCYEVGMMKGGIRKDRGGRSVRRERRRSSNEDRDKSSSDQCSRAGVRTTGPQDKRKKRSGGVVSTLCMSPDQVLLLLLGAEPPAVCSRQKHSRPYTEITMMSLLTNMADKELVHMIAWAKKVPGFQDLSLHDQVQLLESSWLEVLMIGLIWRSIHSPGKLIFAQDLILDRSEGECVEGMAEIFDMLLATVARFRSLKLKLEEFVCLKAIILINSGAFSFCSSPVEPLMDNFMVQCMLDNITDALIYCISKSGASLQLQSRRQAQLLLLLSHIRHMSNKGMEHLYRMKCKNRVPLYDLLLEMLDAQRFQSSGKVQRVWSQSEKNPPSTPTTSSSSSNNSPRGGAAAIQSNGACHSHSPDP

A word on the AC50: it is the midpoint of the concentration-response curve, whichever way the signal moves. In the case of `C=CC1(C)OC(=O)N(c2cc(Cl)cc(Cl)c2)C1=O` (stereo unspecified), the call in test [1], in [2], in [3], in test [4], in [5] and in test [7] was inactive. Also, the result in test [9] was inactive. Also, the AC50 in test [6] was 142 µM (active); in test [8], 3.58 µM (active); in test [10], 36.6 µM (active); in test [11], 29.5 µM (active); in test [12], 31.2 µM (active).
As for `CCCC1COC(Cn2cncn2)(c2ccc(Cl)cc2Cl)O1` (stereo unspecified), the outcome in test [13], in test [1], in test [14], in test [15] and in test [7] was inactive. Also, the AC50 is 64.2 µM (active) in test [2]; 3.88 µM (active) in test [3]; 167 µM (active) in test [5]; 39.5 µM (active) in test [6]; 32.5 µM (active) in test [9]; 67.2 µM (active) in [10]. In addition, the AC50 in [11] was 100 µM (active); in [12], 3.79 µM (active).
`CCCCOC(=O)c1ccccc1C(=O)OCCCC`: the result in test [13], in test [14], in test [15], in test [4], in [16] and in test [17] was inactive. Besides, the compound was called inactive in [7]. For the same compound, the AC50 is 42.3 µM (active) in test [2]; 23 µM (active) in test [3]; 29 µM (active) in test [5]; 79.3 µM (active) in test [6]; 30.2 µM (active) in [8]; 80.3 µM (active) in test [9]. For the same compound, the AC50 is 100 µM (active) in test [10], 100 µM (active) in test [11] and 14.4 µM (active) in test [12].
As for `COc1ccc(C(c2ccc(OC)cc2)C(Cl)(Cl)Cl)cc1`, the result in [13], in test [1], in test [14], in [4], in [16] and in [7] was inactive. Besides, the compound was called inactive in test [10] and in test [11]. In addition, the AC50 in test [2] is 8.99 µM (active); in test [3], 7.74 µM (active); in test [5], 8.82 µM (active); in [6] it was 8.65 µM (active); in [8], 12.1 µM (active); in test [9], 99.5 µM (active). Moreover, the AC50 in test [12] is 27.8 µM (active).
